Assay results reported in PubChem BioAssay (Tox21).
Records with an inconclusive call do not appear. A number with no mark means an inactive call. The source made the active and inactive calls. The call rests on the fitted dose curve; in most records, active means well fitted inhibition curve with a large enough effect in the signal ratio in the repeat runs; inconclusive means weak or mixed curves, or effect the other way; inactive means flat fitted curve, though single readings scatter; the % refers to the signal ratio. Positions of bridges follow the written chain, without caps; N, C: chain ends. Non-standard residues stand in square brackets, D forms with d. Residues, ends and D or L forms follow the SMILES beside them. ξ: configuration not given here. *: point of attachment. d(aThr) = C[C@@H](O)[C@@H](N)C(=O)O; ξThr(3R) = C[C@@H](O)C(N)C(=O)O; X3 = CC[C@@H](C)CCCCC(=O)*; dDab = NCC[C@@H](N)C(=O)O

test: qHTS assay for small molecule disruptors of the mitochondrial membrane potential (AID 720635); details: HepG2 mitochondrial membrane potential, Mito-MPS dye ratio; series mostly up to 83.2 µM; ratio activity, negative = MMP loss: at the top concentration
Source text: U.S. Tox21 Program National Center for Advancing Translational Sciences [NCATS] NIH Chemical Genomics Center [NCGC] U.S. Environmental Protection Agency [EPA] National Institutes of Environmental Health Sciences [NIEHS] National Toxicology Program [NTP] U.S. Food and Drug Administration [FDA] Tox21 Assay Overview: Mitochondrial membrane potential (MMP), one of the parameters for mitochondrial function, is generated by mitochondrial electron transport chain that creates an electrochemical gradient by a series of redox reactions. This gradient drives the synthesis of ATP, a crucial molecule for various cellular processes. Measuring MMP in living cells is commonly used to assess the effect of chemicals on mitochondrial function. […] The dye accumulates in the mitochondria of healthy cells as aggregates, with red fluorescence. The mitochondrial potential collapses and the dye can no longer accumulate in the mitochondria and remains in the cytoplasm in monomers, with green fluorescence.
Tox21 Assay Protocol Summary: 2,000 HepG2 cells in 5 uL/well were dispensed into black, clear-bottom 1536-well plates using a Multidrop Combi (Thermo Scientific) dispenser. The assay plates were incubated overnight at 37C to allow cells to attach to the wells, followed by the transfer of 23 nL compound or DMSO vehicle by a pin tool (Kalypsys). The plates were incubated for 1 hr at 37C and 5% CO2, followed by the addition of 5 uL of 2X Mito-MPS dye (BD Biosciences) into each well using Flying Reagent Dispenser (Aurora Discovery) and then following 30 min incubation at 37C. Fluorescence intensity (490nm excitation and 535nm emission for monomers; and 540nm excitation and 590nm emissions for aggregates) was measured using an Envision plate reader.
On the % scale 0 is the no-effect control and ±100 the full control effect; potency means the concentration at half of the fitted maximal effect.

SMILES	ratio activity, negative = MMP loss	Potency
N[C@H](CC(=O)O)C(=O)O	-16.4%	
CCCCC(=O)OCC(=O)[C@]1(O)Cc2c(O)c3c(c(O)c2[C@@H](O[C@H]2C[C@H](NC(=O)C(F)(F)F)[C@H](O)[C@H](C)O2)C1)C(=O)c1c(OC)cccc1C3=O		1.19 µM (active)
COc1ccc(C(=O)Nc2ccccc2CCC2CCCCN2C)cc1 (stereo not given)	8.37%	
CC1(C)S[C@@H]2[C@H](NC(=O)[C@H](NC(=O)N3CCN(S(C)(=O)=O)C3=O)c3ccccc3)C(=O)N2[C@H]1C(=O)O	6.35%	
CN1CC(O)c2cc(N=NC(N)=O)c(O)cc21 (stereo not given)	-16.1%	
CO[C@H]1C=CO[C@@]2(C)Oc3c(C)c(O)c4c(O)c(c(/C=N/N5CCN(C6CCCC6)CC5)c(O)c4c3C2=O)NC(=O)/C(C)=C\C=C[C@H](C)[C@H](O)[C@@H](C)[C@@H](O)[C@@H](C)[C@H](OC(C)=O)[C@@H]1C		1.19 µM (active)
CCCC(=O)O[C@]1(C(=O)COC(=O)CC)[C@@H](C)C[C@H]2[C@@H]3CCC4=CC(=O)C=C[C@]4(C)[C@@]3(F)[C@@H](O)C[C@@]21C		26.6 µM (active)
C=C1CC2C3CCC4=CC(=O)C=C[C@]4(C)[C@@]3(F)[C@@H](O)C[C@]2(C)[C@@]1(O)C(=O)COC(C)=O (stereo not given in full)	-11.4%	
Nc1nc2[nH]cc(CCc3ccc(C(=O)N[C@@H](CCC(=O)O)C(=O)O)cc3)c2c(=O)[nH]1	-17.5%	
FC(F)(F)C(F)(F)C(F)(F)C(F)(F)C(F)(F)C(F)(F)F	-5.4%	
CC(=O)N[C@@H]([C@@H](O)[C@H](O)[C@H](O)CO)[C@@H](O)CC(=O)C(=O)O	16.4%	
CC(CN(C)C)CN1c2ccccc2S(=O)(=O)c2ccccc21 (stereo not given)	7.14%	
CC1=C(/C=C/C(C)=C/C=C/C(C)=C/C(=O)Oc2c(C)c(C)c3c(c2C)CC[C@@](C)(CCC[C@H](C)CCC[C@H](C)CCCC(C)C)O3)C(C)(C)CCC1	9.36%	
CCCc1nc(C(C)(C)O)c(C(=O)OCc2oc(=O)oc2C)n1Cc1ccc(-c2ccccc2-c2nn[nH]n2)cc1	-13.8%	
C[N@+]12CCCC[C@@H]1CCC(=C(c1cccs1)c1cccs1)C2	16.3%	
N[C@@H](C(=O)N[C@@H]1C(=O)N2C(C(=O)O)=C(Cl)CC[C@H]12)c1ccccc1	-4.5%	
c1cnc2cc3c(cc2n1)[C@@H]1CNC[C@H]3C1	-3.66%	
C[C@H](CSC(=O)c1ccccc1)C(=O)N1C[C@@H](Sc2ccccc2)C[C@H]1C(=O)O	5.61%	
O=C(O)c1cc(N=Nc2ccc(O)c(C(=O)O)c2)ccc1O	-6.99%	
O=[N+]([O-])c1c(Cl)cccc1-c1c[nH]cc1Cl		2.98 µM (active)

SMILES	ratio activity, negative = MMP loss	Potency
CC(C)CN(C[C@@H](OP(=O)(O)O)[C@H](Cc1ccccc1)NC(=O)O[C@H]1CCOC1)S(=O)(=O)c1ccc(N)cc1	-12%	
O=C(O)COc1ccc(CCNS(=O)(=O)c2ccccc2)s1	-23.4%	
COC1=C(C(=O)O)N2C(=O)[C@@H](NC(=O)[C@H](N)C3=CCC=CC3)[C@H]2SC1	-10.6%	
CN(C(=O)CO)c1c(I)c(C(=O)NCC(O)CO)c(I)c(C(=O)NCC(O)CO)c1I (stereo not given)	4.58%	
C=CCCCCCCCCC(=O)OC	-19.8%	
CN=C1C=CC(=C(c2ccc(N(C)C)cc2)c2ccc(N(C)C)cc2)C=C1		0.0441 µM (active)
CCCCCCCC(=O)CC[C@@H]1[C@@H](C/C=C\CCCC(=O)OC(C)C)[C@@H](O)C[C@H]1O		26.6 µM (active)
CN(C)C(=O)CCSC(SCCC(=O)O)c1cccc(/C=C/c2ccc3ccc(Cl)cc3n2)c1 (stereo not given)		24.8 µM (active)
O=C(OCCO)c1ccccc1O	-6.85%	
CS(=O)(=O)OCCCNCCCOS(C)(=O)=O	18.2%	
O=C(OCc1ccccc1)c1cccnc1		23.7 µM (active)
CCN(CC)CCOC(=O)c1ccc(N)cc1Cl	8.82%	
CC[C@@H](C)CCCCC(=O)N[C@H](CCN)C(=O)N[C@@H](C(=O)N[C@H](CCN)C(=O)N[C@@H]1CCNC(=O)C([C@@H](C)O)NC(=O)[C@@H](CCN)NC(=O)[C@@H](CCN)NC(=O)[C@@H](CC(C)C)NC(=O)[C@@H](Cc2ccccc2)NC(=O)[C@@H](CCN)NC1=O)[C@@H](C)O (stereo partly drawn) (X3-[dDab][d(aThr)][dDab][dDab][dDab][dF][dL][dDab][dDab][ξThr(3R)]; lactam 4-C)	-18.6%	
CCOC(=O)[C@H](CS)NCCN[C@@H](CS)C(=O)OCC	-5.51%	
Cn1c(=O)c2c(ncn2CCOC(=O)C(C)(C)Oc2ccc(Cl)cc2)n(C)c1=O	-18.1%	
CCC(=O)O[C@@H]1CC(=O)O[C@H](C)C/C=C/C=C/[C@H](O)[C@H](C)C[C@H](CC=O)[C@H](O[C@@H]2O[C@H](C)[C@@H](O[C@H]3C[C@@](C)(O)[C@@H](OC(=O)CC)[C@H](C)O3)[C@H](N(C)C)[C@H]2O)[C@H]1OC	18.2% [at 39.1 µM]	
O=C(O)[C@@H](O)[C@H](O)[C@H](O)[C@@H](O)C(=O)O (tested in a mixture with another compound)	-21%	
NC[C@@H]1O[C@H](O[C@H]2[C@@H](O)[C@H](O[C@@H]3[C@@H](O)[C@H](N)C[C@H](N)[C@H]3O[C@H]3O[C@H](CN)[C@@H](O)[C@H](O)[C@H]3N)O[C@@H]2CO)[C@H](N)[C@@H](O)[C@@H]1O	2.04%	
CCC(C)(C)OC(=O)N[C@@H](Cc1c[nH]c2ccccc12)C(=O)N[C@@H](CCSC)C(=O)N[C@@H](CC(=O)O)C(=O)N[C@@H](Cc1ccccc1)C(N)=O	-0.844%	
COC(=O)CCC(=O)CN	-9.23%	
